An excerpt weighted towards active compounds, which were near 19% of everything screened.
Lassa entry inh = inhibitors of Lassa virus binding or cell entry. actives 1.2% (n = 300,000). Lassa virus pseudotype entry inhibition, cell reporter. Potency, µM (highest dose often 37.9 µM), for the others: at the highest dose activity change, negative = inhibition, most hits filed as inhibitors; calls by dose curve; tested in HEK293 cells; further: potency means the concentration at half of the fitted maximal effect; on the % scale 0 is the no-effect control and ±100 the full control effect; nearly all actives have a fitted effect of over 50% in size
Pf growth 48h = inhibits P. falciparum growth in the first generation, 48 h. Potency, µM (titrated, usually from 28.7 µM), for the others: top-dose activity change, negative = inhibition, most hits filed as inhibitors. AID 504832. actives 5.9% (n = 310,000). P. falciparum luciferase growth in erythrocytes, 48 h; further: potency means the concentration at half of the fitted maximal effect; on the % scale 0 is the no-effect control and ±100 the full control effect
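Growth was read as firefly luciferase luminescence after a 48 h, 37 C, 5% CO2 exposure of compounds to reporter-bearing P. falciparum cultures (0.1% parasitemia, 2% hematocrit final) in Albumax-supplemented RPMI 1640.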
Pf growth 96h = inhibits malaria parasite growth, 96 h. actives 6.9% (n = 320,000). Potency, µM (top dose mostly 28.7 µM), for inactives: top-dose activity change, negative = inhibition, usual class: inhibitors. P. falciparum luciferase reporter growth, 96 h. AID 504834; further: potency means the concentration at half of the fitted maximal effect; on the % scale 0 is the no-effect control and ±100 the full control effect
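96 h incubation, 37 C, 5% CO2, of luciferase-reporter P. falciparum-infected RBCs (2% hematocrit, 0.05% parasitemia final) with test compounds; endpoint luminescence.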
CHX counter = affects cycloheximide protein synthesis inhibition readout, counter-screen; cell reporter, cycloheximide protein synthesis inhibition counterscreen; max response, %; actives 12% (n = 300,000); AID 2314; in the data active means max response mostly above about 13%, no sharp cut-off; inactive means mostly below about 14%; further: read at 38.3 µM for the half of the compounds with a filed dose; 0% is about no effect
Shiga toxin inh = Shiga toxin inhibition | Vero cells, Shiga toxin protein synthesis inhibition reporter | inhibition, % at 38.7 µM | actives 9.2% (n = 290,000) | AID 2315; in the data active means inhibition mostly above about 28%, no sharp cut-off; inactive means mostly below about 43%; further: 0% is about no effect
MARV entry inh = inhibitors of Marburg virus binding or cell entry; actives 1.8% (n = 300,000); Marburg virus pseudotyped entry inhibition, cell reporter; Potency, µM (doses to about 37.8 µM), for the others: top-dose activity change, negative = inhibition, most hits filed as inhibitors; calls by dose curve; tested in HEK293 cells; further: potency means the concentration at half of the fitted maximal effect; on the % scale 0 is the no-effect control and ±100 the full control effect
Starred values were filed as active, the others as inactive; ? = inconclusive; . = no result given; [ ] = another dose, or the depositor's remark. Unless noted, the call rests on the fitted dose curve; in most records, active means well fitted inhibition curve with a large enough effect; inconclusive means small, poorly fitted or top-dose-only effect, or another doubt; inactive means no such curve, though single readings can be large or run the other way.

SMILES	Lassa entry inh	Pf growth 48h	Pf growth 96h	CHX counter	Shiga toxin inh	MARV entry inh
O=C(CN1CCN(c2ccccc2)CC1)N1N=CCC1c1ccccc1 (centres undefined)	5.3%	29.1%	?	1.2	-5.7	-1.7%
CC1(C)OC(=O)C(=CNc2ccc(F)cc2)C(=O)O1	1.8%	11.7%	.	12.1	24.0	25.6%
O=C(COC(=O)/C=C/c1ccc2c(c1)OCO2)Nc1ccc(S(=O)(=O)N2CCCC2)cc1	-29.4%	0.6%	1.9%	-2.1	14.0	-16.6%
COC(=O)[C@@H](NC(=O)O[C@H]1C(=O)c2ccc(OC)cc2O[C@@H]1c1ccc2c(c1)OCO2)C(C)C	?	34.0%	29.5%	23.1*	-0.2	0.7%
CCCc1ccc(OC(=O)c2ccc(O)cc2Cl)cc1	6.0%[46.1 µM]	254.8%	24.3%	39.9*	96.1*	?
Cc1c(C(=O)Nc2cccc(-c3nc4ccccc4s3)c2)oc2ccc(F)cc12	10.9%[46.1 µM]	.	.	.	.	27.5%[46.1 µM]
CC1(c2ccc([N+](=O)[O-])cc2)NC(=O)N(CC(=O)Nc2cccnc2Cl)C1=O (centres undefined)	13.4%	4.1%	11.7µM*	.	.	1.1%
CCSc1ccc2cc(OC)ccc2[n+]1CC	-9.9%	0.738µM*	?	8.0	24.6	-23.3%[46.1 µM]
CCOCCCNC(=O)C(NC(=O)c1ccc2c(c1)OCO2)c1ccccc1 (centres undefined)	-22.9%	-3.0%	?	2.2	3.0	0.7%[46.1 µM]
CCOc1cccc(CNC(=O)c2ccc(N3CCCC3)c(NC(=O)NCc3ccccc3)c2)c1	-14.4%[46.1 µM]	.	.	.	.	.
O=C1CCC(=O)O1	.	36.2%	60.8%	.	.	.
Cc1cc(C)n(-c2ncc(-c3ccccc3)nn2)n1	.	.	?	57.2*	90.4*	-5.9%
COc1ccc(NC(=O)/C(N=Nc2ccc(Cl)c(S(=O)(=O)Nc3ccc(Cl)cc3)c2)=C(\C)O)cc1	22.0%[46.1 µM]	.	.	.	.	?
O=C(c1ccc(S(=O)(=O)N2CCCCC2)cc1)N1CCCC(C(F)(F)F)C1 (centres undefined)	-7.0%	-18.0%	2.0%	.	.	5.7%
Cc1cccc(NC(=S)NC(=O)c2oc3ccccc3c2C)n1	?	66.2%	32.5%	37.6*	56.0*	?
O=C(COC(=O)c1ccc2c(c1)OCO2)Nc1ccccc1	6.9%	-1.7%	13.2%	13.3*	41.4*	12.8%[46.1 µM]
Nc1c(C(=O)NCCC2=CCCCC2)sc2ccc(S(=O)(=O)N3CCCCC3)cc12	?	13.1µM*	?	-4.7	-3.5	?
Cc1ccc(S(=O)(=O)N(C)CC(=O)Nc2nc3ccccc3s2)cc1	-0.9%	-8.9%	6.57µM*	15.6	27.3	?
COc1cccc(C(=O)NCCC2=CCCCC2)c1OC	23.1%	72.2%	16.8%	33.4*	108.2*	?
O=C(O)c1ccc([N+](=O)[O-])c([N+](=O)[O-])c1	?	.	.	.	.	-2.7%[46.1 µM]
Cc1cc(OCC(=O)Nc2cc(C)nn2-c2ccccn2)c2c3c(c(=O)oc2c1)CCC3	.	5.8%	146.7%	-2.0	-13.3	.
Cc1ccc(C(=O)Nc2ncc(C)s2)s1	5.01µM*	89.7%	296.6%	17.3*	42.1	2.82µM*
CC(C)OC(=O)c1c(NC(=O)Cn2cnc([N+](=O)[O-])n2)sc2c1CCCC2	0.2%	?	7.38µM*	1.2	-6.4	-22.5%
CCC1CCCCN1C(=O)CSc1nnc(-c2cccc(Cl)c2)o1 (centres undefined)	.	22.5%	-20.3%	28.5*	98.2*	.
Cc1oc2ccc(OC(=O)N(C)C)cc2c1C(=O)OC(C)C	?	?	2.94µM*	10.4	-10.1	-24.9%
SMILES	Lassa entry inh	Pf growth 48h	Pf growth 96h	CHX counter	Shiga toxin inh	MARV entry inh
Cc1ccc2c(c1)C1CN(C)CCC1N2S(=O)(=O)c1ccc(C(C)C)cc1 (centres undefined)	.	4.65µM*	7.38µM*	.	.	.
C/C(=N/O)c1ccccn1	.	?	0.0%	6.3	-5.6	.
CC(=O)Nc1ccc(Sc2ncccc2C(=O)Nc2cc(Cl)cc(Cl)c2)cn1	-8.5%	-6.7%	5.4%	-4.2	0.2	1.7%
O=C(NC1CCCCC1)C(c1ccccc1)N(C(=O)c1cccs1)c1ccc2c(c1)OCO2 (centres undefined)	5.7%	?	?	-2.5	-12.0	-17.2%
COc1cccc(CN2CCNC(=O)C2CC(=O)NCC(C)(C)N2CCOCC2)c1OC (centres undefined)	15.3%	3.0%	10.4µM*	-1.2	15.7	7.2%
N#C/C(C(=O)NCCc1ccccc1)=C1/N=C(NC(=O)c2cccs2)c2ccccc21	?	6.4%	-33.6%	9.3	8.9	?
C=C1C(=O)OC2CC1C(O)CC(C)=CCCC(C)=CC(O)CC2C (centres undefined)	?	.	.	.	.	3.98µM*
Cc1ccccc1CNc1nc(N)n(-c2ccccc2)n1	.	.	0.4%	8.7	31.9	.
O=C(NC1CCCCC1)C(c1ccc2ncccc2c1)N(Cc1ccccc1)C(=O)c1cccs1 (centres undefined)	-14.6%	10.4µM*	?	-1.6	1.3	5.8µM*
O=C(CCC(=O)c1ccc[nH]1)c1ccc(Cl)cc1	?	201.7%	184.3%	46.0*	99.8*	-13.5%
COc1cccc(NC(=O)CN(C)C(=O)CCNC(=O)c2ccccc2Cl)c1	8.4%	4.1%	-12.0%	.	.	1.2%
CCN(CC)CC#CCOC(=O)[C@@](O)(c1ccccc1)C1CCCCC1	.	?	12µM*	.	.	?
O=C(Cn1ccc([N+](=O)[O-])n1)Nc1nc2ccccc2s1	?	27.0%	?	26.1	86.3*	?
Cc1cc(NC(=O)CSc2nc3c(c(=O)n2-c2ccccc2)SC(C)C3)no1 (centres undefined)	3.9%	?	4.15µM*	-2.9	-7.3	-2.6%
CN(C)c1ccc(/C=C(\C#N)C(=O)c2ccccc2)cc1	.	6.3%	3.7%	14.2*	41.3	.
CCc1cccc2c(C(=O)COC(=O)c3nn(C)c(=O)c4ccccc34)c[nH]c12	-3.4%	.	-7.3%	3.2	0.7	?
CCC(=O)c1ccc(N2CCCCC2)c(F)c1	15.8%	1.1%	8.28µM*	-5.0	9.5	21.7%
O=C(Nc1ncc(S(=O)(=O)c2ccc([N+](=O)[O-])cc2)s1)c1ccccc1F	.	0.5%	9.7%	8.0	3.9	.
C/C(=N\Nc1nc2ccccc2[nH]1)c1ccccn1	.	2.94µM*	?	28.3*	106.6*	.
CC1(C)Cc2c(sc3nc(-c4cccs4)n(N)c(=O)c23)CO1	93.8%[14.3 µM]	84.3%	.	35.6*	56.6	?
Oc1ccc(Cl)cc1C1C=C(c2ccc3c(c2)OCO3)NC(c2cc(Br)ccc2F)N1 (centres undefined)	.	.	.	30.6*	83.1*	.
O=C(NCc1ccc2c(c1)OCO2)c1cc(COc2c(F)cccc2F)on1	?	17.6%	?	36.9*	41.9	20.5%
COc1ccc(NC(=O)N2CCN(C(=O)Nc3ccc(OC)cc3)CC2)cc1	.	-28.0%	-11.2%	-2.6	0.5	.
COc1ccc(C(C)=O)cc1COC(=O)c1c(C)noc1C	-20.0%	.	-24.6%	-3.7	-27.2	?
C=CCn1c(COC)nnc1SCC(=O)c1ccc(F)cc1	3.9%	27.2%	262.3%	15.7*	44.3*	-5.6%
c1ccc(Nc2ccc(Nc3ccccc3)cc2)cc1	.	-15.2%	?	.	.	.
NC(=O)c1cc2c3ccccc3ccn2c1-c1ccccc1	.	-1.3%	-58.0%	52.0*	94.0*	.

Compound activity: PubChem BioAssay, National Center for Advancing Translational Sciences (NCATS)
